Data taken from PubChem BioAssay (EPA / NIEHS).
Several values for one entry are separate records, joined by “and”; a condition that tells them apart may be missing. Equal entries are not always repeated. Inconclusive results are not listed. The source holds several records for some structures; these can differ, active in one and inactive in another. Activity calls are given as the source filed them. How the source made its calls, unless noted: active means hit-call score of the fitted dose curve at least 0.9, where 1 is the maximum; inactive means score below 0.9.

Legend:
[1] = BSK_4H_Eotaxin3: BioMAP Diversity Plus: 4H Assay for Eotaxin 3 Biomarker Activity (AID 2283000); settings: primary human endothelial cells (HUVEC); actives raise or lower the signal
Summary of the method: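 Eotaxin-3 (CCL26) levels were measured by ELISA in HUVEC primary cultures 24 h post-dosing. Gain or loss of signal was fitted in both directions, with DMSO serving as baseline and negative control.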

[2] = target: human Peroxisome Proliferator-activated Receptor alpha (PPARa), PPARA (gene 5465) (UniProt Q07869); assay: ATG_PPARa_TRANS: Attagene TRANS-FACTORIAL HepG2 Assay for human Peroxisome Proliferator-activated Receptor alpha (PPARa) (AID 2283001; active means hit-call score of the fitted dose curve at least 0.9, where 1 is the maximum;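 on AC50: potency for gain of reporter signal over DMSO so agonist or activator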)
Summary of the method: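 Reporter transcripts from GAL4-UAS units in transfected HepG2 were quantified 24 h after dosing. Detection used reverse transcription, PCR, fluorescent primer extension and capillary electrophoresis, with DMSO as baseline.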

[3] = target: human Peroxisome Proliferator-activated Receptor delta (PPARd), PPARD (gene 5467) (UniProt Q03181); assay: ATG_PPARd_TRANS: Attagene TRANS-FACTORIAL HepG2 Assay for human Peroxisome Proliferator-activated Receptor delta (PPARd) (AID 2283002; active means hit-call score of the fitted dose curve at least 0.9, where 1 is the maximum)
Summary of the method: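 Read-out is induced reporter mRNA, quantified by RT-PCR with fluorescent labelling and capillary electrophoresis after 24 h dosing. Cells are HepG2 transiently carrying multiple GAL4-UAS reporter units driven by exogenous NR-GAL4 chimeras; DMSO serves as baseline.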

[4] = read-out: Intercellular Adhesion Molecule 1 (ICAM1), ICAM1 (gene 3383); assay: BSK_3C_ICAM1: BioMAP Diversity Plus: 3C Assay for Intercellular Adhesion Molecule 1 (ICAM1) Biomarker Activity (AID 2283003); settings: primary human endothelial cells (HUVEC); actives raise or lower the signal
Summary of the method: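 Human vascular endothelial primary cells, 3C conditions, 24 h treatment. ICAM-1 by ELISA.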

[5] = BSK_3C_Proliferation: Cell Proliferation Assessment in the BioMAP Diversity Plus: 3C Assay (AID 2283006); settings: primary human endothelial cells (HUVEC);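 on AC50: potency may reflect either rise or fall in cell number versus DMSO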
Summary of the method: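 Proliferation of human vascular endothelial primary cells after 48 h dosing, quantified as SRB-stained protein at 560 nm relative to DMSO.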

[6] = target: Peroxisome proliferator-activated receptor gamma (Homo sapiens) (UniProt P37231); assay: ATG_PPARg_TRANS: Attagene TRANS-FACTORIAL HepG2 Assay for human Peroxisome Proliferator-activated Receptor-gamma (PPARg) (AID 2283007; active means hit-call score of the fitted dose curve at least 0.9, where 1 is the maximum)
Summary of the method: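 Multiplexed reporter transcription units in HepG2, 24 h dosing, reporter transcripts quantified by fluorescent RT-PCR and capillary electrophoresis. Increase over DMSO scored.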

[7] = target: human Retinoic Acid Receptor gamma (RARg), RARG (gene 5916) (UniProt P13631); assay: ATG_RARg_TRANS: Attagene TRANS-FACTORIAL HepG2 Assay for human Retinoic Acid Receptor gamma (RARg) (AID 2283009; active means hit-call score of the fitted dose curve at least 0.9, where 1 is the maximum)
Summary of the method: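 HepG2, RARg-GAL4 TRANS system, 24 h exposure; reporter mRNA by RT-PCR + CE fluorescence; increase over DMSO.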

[8] = target: Retinoic acid receptor RXR-alpha (Homo sapiens) (UniProt P19793); assay: ATG_RXRa_TRANS: Attagene TRANS-FACTORIAL HepG2 Assay for human Retinoid X Receptor alpha (RXRa) (AID 2283012; active means hit-call score of the fitted dose curve at least 0.9, where 1 is the maximum)
Summary of the method: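 Cells (HepG2) carried transiently transfected GAL4-responsive reporter units. Following a 24 h chemical incubation, reporter mRNA induction was read via RT-PCR fragment analysis; DMSO served as negative control and baseline.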

[9] = read-out: E-selectin (Homo sapiens) (UniProt P16581); assay: BSK_3C_Eselectin: BioMAP Diversity Plus: 3C Assay for Eselectin Biomarker Activity (AID 2283015); settings: primary human endothelial cells (HUVEC); actives raise or lower the signal
Summary of the method: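 Primary human umbilical vein endothelial cells (3C system), read 24 h after compound addition; E-selectin measured by ELISA. Bidirectional curve fitting against DMSO baseline; cytotoxicity by parallel SRB total-protein staining.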

[10] = read-out: Interleukin-1 alpha (IL1a), IL1A (gene 3552); assay: BSK_BE3C_IL1a: BioMAP Diversity Plus: BE3C Assay for Interleukin-1 alpha (IL1a) Biomarker Activity (AID 2283016); settings: primary human bronchial epithelial cells; actives raise or lower the signal
Summary of the method: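 Cultures of primary human bronchial epithelial cells receive test chemical. After 24 h, IL-1a is quantified by ELISA, while parallel wells are fixed in TCA and SRB-stained for total protein. Changes in either direction are fitted relative to DMSO.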

[11] = read-out: Monocyte Chemoattractant Protein-1 (MCP1), CCL2 (gene 6347); assay: BSK_4H_MCP1: BioMAP Diversity Plus: 4H Assay for Monocyte Chemoattractant Protein-1 (MCP1) Biomarker Activity (AID 2283018); settings: primary human endothelial cells (HUVEC); actives raise or lower the signal
Summary of the method: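 Readout: MCP-1 ELISA on compound-treated HUVEC, sampled 24 h post-dosing. Baseline and negative control DMSO; bidirectional fit. Overt toxicity checked alongside by sulforhodamine B protein staining at time of biomarker measurement.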

[12] = read-out: Human Leukocyte Antigen - DR isotype (HLADR), HLA-DRA (gene 3122); assay: BSK_3C_HLADR: BioMAP Diversity Plus: 3C Assay for Human Leukocyte Antigen - DR isotype (HLADR) Biomarker Activity (AID 2283019); settings: primary human endothelial cells (HUVEC); actives raise or lower the signal
Summary of the method: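 HUVEC monoculture, HLA-DR measured by ELISA 24 h after chemical dosing. Fitted bidirectionally against DMSO baseline; parallel SRB staining assessed cytotoxicity, with 3C proliferation read by SRB at 48 h.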

[13] = target: Nuclear receptor subfamily 1 group I member 2 (Homo sapiens) (UniProt O75469); assay: ATG_PXR_TRANS: Attagene TRANS-FACTORIAL HepG2 Assay for human Pregnane X Receptor (PXR) (AID 2283008; active means hit-call score of the fitted dose curve at least 0.9, where 1 is the maximum)
Summary of the method: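 Fluorescence intensity of FAM-labelled, HpaI-digested reporter amplicons, separated by capillary electrophoresis, quantifies induction. HepG2 cells with PXR-Gal4 trans-reporter system were exposed 24 h; DMSO defines baseline.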

[14] = target: human RAR-related Orphan Receptor beta (RORb), RORB (gene 6096) (UniProt Q92753); assay: ATG_RORb_TRANS: Attagene TRANS-FACTORIAL HepG2 Assay for human RAR-related Orphan Receptor beta (RORb) (AID 2283010; active means hit-call score of the fitted dose curve at least 0.9, where 1 is the maximum)
Summary of the method: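 In this TRANS-format test, human HepG2 cells express chimeric NR-Gal4 fusion proteins driving GAL4-UAS reporters. After 24 h dosing, reporter transcripts are measured by fluorescent RT-PCR/capillary electrophoresis, with DMSO as negative control.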

[15] = target: human Thyroid Receptor alpha (THRa1), THRA (gene 7067) (UniProt P10827); assay: ATG_THRa1_TRANS: Attagene TRANS-FACTORIAL HepG2 Assay for human Thyroid Receptor alpha (THRa1) (AID 2283014; active means hit-call score of the fitted dose curve at least 0.9, where 1 is the maximum)
Summary of the method: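 HepG2 cells transiently transfected with chimeric NR-Gal4 and GAL4-UAS reporter units, dosed 24 h. Reporter mRNA quantified by RT-PCR, fluorescent labeling, HpaI digestion and capillary electrophoresis; gain-of-signal fit versus DMSO.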

[16] = read-out: Monocyte Chemoattractant Protein-1 (MCP1), CCL2 (gene 6347); assay: BSK_3C_MCP1: BioMAP Diversity Plus: 3C Assay for Monocyte Chemoattractant Protein-1 (MCP1) Biomarker Activity (AID 2283017); settings: primary human endothelial cells (HUVEC); actives raise or lower the signal
Summary of the method: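 Human umbilical vein endothelial cells (3C system) exposed to chemicals for 24 h; MCP-1 quantified by ELISA against the DMSO baseline with bidirectional fitting, and parallel SRB staining used to assess cytotoxicity.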

[17] = target: human Retinoic Acid Receptor beta (RARb), RARB (gene 5915) (UniProt P10826); assay: ATG_RARb_TRANS: Attagene TRANS-FACTORIAL HepG2 Assay for human Retinoic Acid Receptor beta (AID 2283004; active means hit-call score of the fitted dose curve at least 0.9, where 1 is the maximum)
Summary of the method: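 HepG2 cells were transiently transfected with GAL4-UAS reporter units that report activity of exogenous chimeric NR-Gal4 proteins, then exposed to compound for 24 h. Reporter mRNA was quantified by RT-PCR with capillary electrophoresis fluorescence, as gain of signal over DMSO.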

[18] = target: Retinoic acid receptor alpha (Homo sapiens) (UniProt P10276); assay: ATG_RARa_TRANS: Attagene TRANS-FACTORIAL HepG2 Assay for human Retinoic Acid Receptor alpha (RARa) (AID 2283005; active means hit-call score of the fitted dose curve at least 0.9, where 1 is the maximum)
Summary of the method: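 Reporter transcripts, measured by RT-PCR with fluorescent labeling and capillary electrophoresis after 24 h dosing, reflect activity of an exogenous human RARa–GAL4 fusion in transiently transfected HepG2. Fitted for increase relative to DMSO.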

[19] = target: human RAR-related Orphan Receptor gamma (RORg), RORC (gene 6097) (UniProt P51449); assay: ATG_RORg_TRANS: Attagene TRANS-FACTORIAL HepG2 Assay for human RAR-related Orphan Receptor gamma (RORg) (AID 2283011; active means hit-call score of the fitted dose curve at least 0.9, where 1 is the maximum)
Summary of the method: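 HepG2 cells transiently transfected with GAL4-UAS reporter units and chimeric RORg-Gal4 construct; after 24 h chemical exposure, reporter mRNA measured by RT-PCR with fluorescent capillary electrophoresis, gain of signal fitted against DMSO.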

[20] = target: human Retinoid X Receptor beta (RXRb), RXRB (gene 6257) (UniProt P28702); assay: ATG_RXRb_TRANS: Attagene TRANS-FACTORIAL HepG2 Assay for human Retinoid X Receptor beta (RXRb) (AID 2283013; active means hit-call score of the fitted dose curve at least 0.9, where 1 is the maximum)
Summary of the method: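 Multiplexed TRANS reporter assay in HepG2; 24 h dosing; reporter mRNA by RT-PCR/CE fluorescence; gain-of-signal relative to DMSO.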

Measured: AC50

Peroxisome proliferator-activated receptor gamma (Homo sapiens), sequence (P37231 whole entry, looked up): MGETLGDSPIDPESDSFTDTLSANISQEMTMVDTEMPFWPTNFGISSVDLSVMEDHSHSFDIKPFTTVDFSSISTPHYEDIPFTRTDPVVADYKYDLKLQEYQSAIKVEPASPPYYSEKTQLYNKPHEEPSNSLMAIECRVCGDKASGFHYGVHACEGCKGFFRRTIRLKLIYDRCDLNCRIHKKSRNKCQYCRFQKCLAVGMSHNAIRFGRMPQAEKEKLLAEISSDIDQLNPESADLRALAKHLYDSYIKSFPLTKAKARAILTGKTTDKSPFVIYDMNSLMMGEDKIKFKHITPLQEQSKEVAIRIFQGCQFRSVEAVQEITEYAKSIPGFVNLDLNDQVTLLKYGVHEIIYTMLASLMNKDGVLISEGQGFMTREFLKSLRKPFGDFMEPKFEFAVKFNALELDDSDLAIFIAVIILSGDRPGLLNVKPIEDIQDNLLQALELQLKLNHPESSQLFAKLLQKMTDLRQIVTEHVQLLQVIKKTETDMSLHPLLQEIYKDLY
Retinoic acid receptor RXR-alpha (Homo sapiens), sequence (P19793 whole entry, looked up, the tested form may be a part): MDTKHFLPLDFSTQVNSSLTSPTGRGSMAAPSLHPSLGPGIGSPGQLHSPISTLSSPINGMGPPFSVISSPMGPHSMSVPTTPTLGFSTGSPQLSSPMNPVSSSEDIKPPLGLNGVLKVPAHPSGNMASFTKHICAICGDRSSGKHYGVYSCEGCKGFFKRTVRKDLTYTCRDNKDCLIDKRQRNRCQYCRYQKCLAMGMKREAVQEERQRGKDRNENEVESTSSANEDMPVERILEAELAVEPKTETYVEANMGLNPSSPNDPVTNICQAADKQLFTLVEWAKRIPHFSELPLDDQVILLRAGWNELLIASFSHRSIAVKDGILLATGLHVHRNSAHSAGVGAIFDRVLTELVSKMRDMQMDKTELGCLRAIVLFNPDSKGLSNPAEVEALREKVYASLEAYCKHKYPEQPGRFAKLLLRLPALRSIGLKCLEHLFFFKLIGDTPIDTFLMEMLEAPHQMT
Nuclear receptor subfamily 1 group I member 2 (Homo sapiens), sequence (O75469 whole entry, looked up, the tested form may be a part): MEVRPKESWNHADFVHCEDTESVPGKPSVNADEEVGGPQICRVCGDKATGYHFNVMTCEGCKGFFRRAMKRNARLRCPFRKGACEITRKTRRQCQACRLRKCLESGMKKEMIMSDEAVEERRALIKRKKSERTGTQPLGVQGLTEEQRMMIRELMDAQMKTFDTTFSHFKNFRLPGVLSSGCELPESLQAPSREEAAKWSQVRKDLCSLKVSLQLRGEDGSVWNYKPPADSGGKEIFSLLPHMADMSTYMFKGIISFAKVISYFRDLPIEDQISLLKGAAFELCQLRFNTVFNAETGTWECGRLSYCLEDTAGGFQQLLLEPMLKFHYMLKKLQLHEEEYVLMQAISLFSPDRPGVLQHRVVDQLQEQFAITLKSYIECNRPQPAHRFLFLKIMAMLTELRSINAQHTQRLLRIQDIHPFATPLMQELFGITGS
human Retinoic Acid Receptor beta (RARb), RARB (gene 5915), sequence (P10826 whole entry, looked up, the tested form may be a part): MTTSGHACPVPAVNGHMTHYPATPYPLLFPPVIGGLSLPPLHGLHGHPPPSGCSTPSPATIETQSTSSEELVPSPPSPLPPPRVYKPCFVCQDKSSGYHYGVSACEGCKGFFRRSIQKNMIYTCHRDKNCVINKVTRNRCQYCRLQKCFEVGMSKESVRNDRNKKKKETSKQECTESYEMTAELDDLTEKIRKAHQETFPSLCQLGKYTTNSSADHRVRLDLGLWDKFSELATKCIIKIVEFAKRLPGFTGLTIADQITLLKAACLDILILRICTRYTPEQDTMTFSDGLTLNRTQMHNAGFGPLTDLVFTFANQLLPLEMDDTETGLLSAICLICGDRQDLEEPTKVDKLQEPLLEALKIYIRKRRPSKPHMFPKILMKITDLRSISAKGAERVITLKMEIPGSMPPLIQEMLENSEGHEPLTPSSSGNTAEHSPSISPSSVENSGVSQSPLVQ
human Peroxisome Proliferator-activated Receptor delta (PPARd), PPARD (gene 5467), sequence (Q03181 whole entry, looked up, the tested form may be a part): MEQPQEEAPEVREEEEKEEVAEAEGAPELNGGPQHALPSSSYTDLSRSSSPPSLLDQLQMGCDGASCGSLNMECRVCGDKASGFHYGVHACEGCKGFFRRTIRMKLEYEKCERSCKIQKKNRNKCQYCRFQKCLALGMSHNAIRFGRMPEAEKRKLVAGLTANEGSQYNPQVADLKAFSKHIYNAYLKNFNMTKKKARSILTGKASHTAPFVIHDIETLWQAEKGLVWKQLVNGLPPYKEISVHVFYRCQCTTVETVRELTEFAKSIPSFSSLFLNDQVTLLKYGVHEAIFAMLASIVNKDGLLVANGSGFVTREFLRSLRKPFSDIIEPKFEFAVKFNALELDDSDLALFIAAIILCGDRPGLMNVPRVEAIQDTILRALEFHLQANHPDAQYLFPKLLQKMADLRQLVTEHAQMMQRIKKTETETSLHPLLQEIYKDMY
Retinoic acid receptor alpha (Homo sapiens), sequence (P10276 whole entry, looked up, the tested form may be a part): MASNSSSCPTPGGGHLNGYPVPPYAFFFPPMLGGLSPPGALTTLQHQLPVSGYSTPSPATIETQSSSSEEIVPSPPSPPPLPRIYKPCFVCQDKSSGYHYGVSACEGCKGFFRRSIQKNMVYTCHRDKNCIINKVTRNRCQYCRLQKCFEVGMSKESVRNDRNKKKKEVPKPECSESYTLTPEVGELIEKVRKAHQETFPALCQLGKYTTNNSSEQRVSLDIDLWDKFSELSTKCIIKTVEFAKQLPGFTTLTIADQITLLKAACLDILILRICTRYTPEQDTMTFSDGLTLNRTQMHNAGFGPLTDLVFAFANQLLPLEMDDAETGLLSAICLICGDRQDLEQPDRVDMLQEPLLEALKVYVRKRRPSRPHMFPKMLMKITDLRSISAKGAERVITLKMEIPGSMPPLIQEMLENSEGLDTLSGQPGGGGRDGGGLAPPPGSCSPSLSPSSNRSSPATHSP
human RAR-related Orphan Receptor beta (RORb), RORB (gene 6096), sequence (Q92753 whole entry, looked up, the tested form may be a part): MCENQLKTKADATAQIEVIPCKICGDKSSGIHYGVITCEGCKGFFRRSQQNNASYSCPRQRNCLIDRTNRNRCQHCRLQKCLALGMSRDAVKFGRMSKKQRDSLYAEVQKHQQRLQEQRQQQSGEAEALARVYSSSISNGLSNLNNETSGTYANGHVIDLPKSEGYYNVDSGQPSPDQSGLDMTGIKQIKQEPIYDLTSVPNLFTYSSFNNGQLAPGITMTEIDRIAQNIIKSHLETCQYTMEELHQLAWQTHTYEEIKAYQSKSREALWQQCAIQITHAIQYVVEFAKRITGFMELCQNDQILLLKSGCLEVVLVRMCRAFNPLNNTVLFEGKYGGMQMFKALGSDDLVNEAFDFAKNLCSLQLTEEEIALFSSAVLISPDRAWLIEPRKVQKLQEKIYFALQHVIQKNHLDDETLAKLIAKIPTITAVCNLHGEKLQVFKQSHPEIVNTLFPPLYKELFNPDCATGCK
human Retinoic Acid Receptor gamma (RARg), RARG (gene 5916), sequence (P13631 whole entry, looked up, the tested form may be a part): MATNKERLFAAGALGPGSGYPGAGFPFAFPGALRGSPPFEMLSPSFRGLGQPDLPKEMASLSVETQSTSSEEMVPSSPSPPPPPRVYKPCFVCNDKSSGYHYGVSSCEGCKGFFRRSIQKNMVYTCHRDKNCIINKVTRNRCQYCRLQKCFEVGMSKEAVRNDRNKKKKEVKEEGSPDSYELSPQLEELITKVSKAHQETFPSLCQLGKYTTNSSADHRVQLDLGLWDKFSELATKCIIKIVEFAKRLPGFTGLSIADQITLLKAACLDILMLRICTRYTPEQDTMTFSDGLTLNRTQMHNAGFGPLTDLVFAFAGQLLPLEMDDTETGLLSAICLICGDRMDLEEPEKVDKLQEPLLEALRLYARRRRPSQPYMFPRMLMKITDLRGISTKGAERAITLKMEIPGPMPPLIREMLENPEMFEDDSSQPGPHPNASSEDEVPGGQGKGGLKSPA
human Retinoid X Receptor beta (RXRb), RXRB (gene 6257), sequence (P28702 whole entry, looked up): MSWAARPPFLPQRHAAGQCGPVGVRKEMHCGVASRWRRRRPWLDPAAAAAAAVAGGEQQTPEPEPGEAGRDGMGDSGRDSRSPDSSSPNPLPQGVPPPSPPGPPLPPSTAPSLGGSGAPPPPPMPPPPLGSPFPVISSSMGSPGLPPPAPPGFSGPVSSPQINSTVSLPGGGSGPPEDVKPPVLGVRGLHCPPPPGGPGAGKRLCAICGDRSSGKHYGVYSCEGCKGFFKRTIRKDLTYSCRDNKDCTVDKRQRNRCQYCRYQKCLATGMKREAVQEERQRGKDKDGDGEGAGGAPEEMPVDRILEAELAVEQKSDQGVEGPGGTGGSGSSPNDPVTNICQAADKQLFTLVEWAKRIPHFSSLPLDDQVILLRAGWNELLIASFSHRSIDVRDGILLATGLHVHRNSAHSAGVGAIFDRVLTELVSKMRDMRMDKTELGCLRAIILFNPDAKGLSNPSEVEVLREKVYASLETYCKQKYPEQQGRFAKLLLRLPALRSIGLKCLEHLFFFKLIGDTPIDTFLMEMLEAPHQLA
E-selectin (Homo sapiens), sequence (P16581 whole entry, looked up): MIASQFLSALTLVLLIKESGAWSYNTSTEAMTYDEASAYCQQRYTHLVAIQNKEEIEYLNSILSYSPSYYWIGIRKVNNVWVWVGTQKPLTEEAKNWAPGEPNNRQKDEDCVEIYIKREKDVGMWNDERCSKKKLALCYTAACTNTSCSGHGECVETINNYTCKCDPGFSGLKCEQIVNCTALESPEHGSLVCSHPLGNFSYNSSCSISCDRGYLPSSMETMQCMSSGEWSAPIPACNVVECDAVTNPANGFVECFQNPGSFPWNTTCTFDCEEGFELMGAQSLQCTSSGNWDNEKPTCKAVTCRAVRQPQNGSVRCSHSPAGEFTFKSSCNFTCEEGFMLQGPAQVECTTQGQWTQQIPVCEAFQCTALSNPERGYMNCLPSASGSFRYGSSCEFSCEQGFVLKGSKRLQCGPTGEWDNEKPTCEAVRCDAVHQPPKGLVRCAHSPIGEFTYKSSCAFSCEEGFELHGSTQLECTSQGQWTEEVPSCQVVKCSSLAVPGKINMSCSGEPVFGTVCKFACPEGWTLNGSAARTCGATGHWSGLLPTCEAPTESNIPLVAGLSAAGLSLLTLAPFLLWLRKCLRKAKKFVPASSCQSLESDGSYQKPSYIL

OCCCCC(F)(F)C(F)(F)C(F)(F)C(F)(F)F
not listed: [13] | [14] | [15] | [16] | [17] | [18] | [19] | [20]
inactive: all other assays above

NC(=O)C(F)(F)C(F)(F)C(F)(F)C(F)F
not listed: [7] | [17] | [18] | [19] | [20]
inactive: all other assays above

C[C@]12CC[C@H]3C(=CCc4cc(O)ccc43)[C@@H]1CCC2=O
active: [5] 32.1 µM | [13] 26.6 µM | [12] 20 µM
not listed: [8] | [15] | [16] | [19] | [20]
inactive: all other assays above

O=C(O)CCC(F)(F)C(F)(F)C(F)(F)C(F)(F)C(F)(F)C(F)(F)C(F)(F)F
active: [6] 150 µM
not listed: [7] | [15] | [17] | [18] | [20]
inactive: all other assays above

O=S(=O)(Cl)C(F)(F)C(F)(F)C(F)(F)C(F)(F)C(F)(F)C(F)(F)C(F)(F)C(F)(F)F
inactive: [1] | [2] | [3] | [4] | [17] | [18] | [5] | [13] | [7] | [14] | [19] | [8] | [11] | [12]
active: [6] 34.9 µM | [9] 46.5 µM and 39.2 µM | [10] 46.4 µM and 47.1 µM | [11] 22.3 µM

Cc1ccc(O)c(-n2nc3ccccc3n2)c1
active: [13] 14.6 µM
not listed: [7] | [15] | [18] | [19] | [20]
inactive: all other assays above

O=C(Cl)C(F)(F)C(F)(F)C(F)(F)C(F)(F)C(F)(F)C(F)(F)F
active: [2] 10.9 µM
not listed: [3] | [6] | [14] | [15] | [16] | [19]
inactive: all other assays above

NC(=O)C(F)(F)C(F)(F)C(F)(F)C(F)(F)C(N)=O
not listed: [7] | [8] | [17] | [18] | [19] | [20]
inactive: all other assays above

O=S(=O)(O)CCC(F)(F)C(F)(F)C(F)(F)C(F)(F)C(F)(F)C(F)(F)C(F)(F)C(F)(F)F
not listed: [7] | [8] | [15] | [16] | [17] | [18] | [20]
inactive: all other assays above

O=C(Cl)C(F)(F)C(F)(F)C(F)(F)C(F)(F)C(F)(F)C(F)(F)C(F)(F)F
active: [2] 10.8 µM
not listed: [6] | [15] | [17] | [18] | [20]
inactive: all other assays above

C=CC(=O)OCC(F)(F)C(F)(F)C(F)(F)C(F)(F)C(F)(F)C(F)(F)C(F)(F)C(F)F
active: [5] 20.8 µM and 24.1 µM | [6] 37.6 µM
not listed: [7] | [15] | [16] | [17] | [18] | [19] | [20]
inactive: all other assays above

OCCCC(F)(F)C(F)(F)C(F)(F)C(F)(F)C(F)(F)C(F)(F)C(F)(F)C(F)(F)F
inactive: [3] | [17] | [18] | [6] | [13] | [7]
active: [1] 18.9 µM and 31.8 µM | [4] 22.4 µM and 45.5 µM | [5] 7.56 µM and 9.56 µM | [8] 23.8 µM | [9] 27.4 µM and 50.6 µM | [10] 46.9 µM and 39.5 µM | [16] 20.8 µM and 31.7 µM | [11] 45.5 µM and 46.7 µM | [12] 19.4 µM and 43.2 µM

CCCCCCCCCCCCC[N+](C)(C)Cc1ccccc1
inactive: [2] | [3] | [17] | [18] | [6] | [13] | [8] | [20]

NC(=O)C(F)(F)C(F)(F)C(F)(F)F
inactive: [1] | [2] | [4] | [5] | [19] | [8] | [9] | [10] | [11] | [12]

CCN(CC)c1ccc(C=O)c(O)c1
active: [12] 32.9 µM
inactive: [1] | [4] | [5] | [13] | [19] | [20] | [9] | [10] | [11]
